From PubChem BioAssay
HEK cytotox – HEK 293 cell cytotoxicity | HEK 293 viability, ATP luminescence (CellTiter-Glo), 48-72 h | Potency, µM (titrated, usually from 115 µM), for the others: at the top dose activity change, negative = cytotoxicity, usual class: inhibitors | hit rate 6.6% among 94,000; further: nearly all actives have a fitted effect of over 60% in size
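250 HEK 293 cells/well; compound by pintool; incubated 48 or 72 hr at 37 degree Celsius; CellTiter-Glo added, 10 min RT, luminescence imaged.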
SNCA expr inhib – reduces expression of the alpha-synuclein gene; hit rate 0.17% among 140,000; Potency, µM (top dose mostly 57.2 µM), for inactives: top-dose activity change, negative = inhibition, actives largely listed as inhibitors; AID 1671194; HEK-293 SNCA-luciferase knock-in, luminescence, 24 h;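 further: plate controls were DMSO cells for no effect and cell-free wells for full effect; nearly all actives have a fitted effect of over 45% in size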
FLuc inh – inhibitors of firefly (Photinus pyralis) luciferase | P08659 | purified P. pyralis luciferase, luminescence, biochemical | Potency, µM (highest dose often 115 µM), most hits filed as inhibitors | hit rate 2.5% among 76,000 | AID 1347043; further: nearly all actives have a fitted effect of over 65% in size
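Purified 10nM P. pyralis luciferase with 10uM D-luciferin and 10uM ATP in 50mM Tris acetate pH 7.5, 10mM Mg acetate, 0.01% Tween-20, 0.05% BSA. qHTS titration; luminescence read by CCD imager.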
hNpr1 antagonist – blocks ANP-stimulated signaling of human Npr1 receptor | HEK293 hNpr1 GloSensor cGMP, ANP-stimulated luminescence | Potency, µM (titrated, usually from 46.3 µM), for inactives: at the highest dose activity change, negative = inhibition, usual class: inhibitors | hit rate 1.6% among 76,000 | AID 1347048; calls by dose curve; further: nearly all actives have a fitted effect of over 60% in size
Target sequence (P16066 whole entry, looked up): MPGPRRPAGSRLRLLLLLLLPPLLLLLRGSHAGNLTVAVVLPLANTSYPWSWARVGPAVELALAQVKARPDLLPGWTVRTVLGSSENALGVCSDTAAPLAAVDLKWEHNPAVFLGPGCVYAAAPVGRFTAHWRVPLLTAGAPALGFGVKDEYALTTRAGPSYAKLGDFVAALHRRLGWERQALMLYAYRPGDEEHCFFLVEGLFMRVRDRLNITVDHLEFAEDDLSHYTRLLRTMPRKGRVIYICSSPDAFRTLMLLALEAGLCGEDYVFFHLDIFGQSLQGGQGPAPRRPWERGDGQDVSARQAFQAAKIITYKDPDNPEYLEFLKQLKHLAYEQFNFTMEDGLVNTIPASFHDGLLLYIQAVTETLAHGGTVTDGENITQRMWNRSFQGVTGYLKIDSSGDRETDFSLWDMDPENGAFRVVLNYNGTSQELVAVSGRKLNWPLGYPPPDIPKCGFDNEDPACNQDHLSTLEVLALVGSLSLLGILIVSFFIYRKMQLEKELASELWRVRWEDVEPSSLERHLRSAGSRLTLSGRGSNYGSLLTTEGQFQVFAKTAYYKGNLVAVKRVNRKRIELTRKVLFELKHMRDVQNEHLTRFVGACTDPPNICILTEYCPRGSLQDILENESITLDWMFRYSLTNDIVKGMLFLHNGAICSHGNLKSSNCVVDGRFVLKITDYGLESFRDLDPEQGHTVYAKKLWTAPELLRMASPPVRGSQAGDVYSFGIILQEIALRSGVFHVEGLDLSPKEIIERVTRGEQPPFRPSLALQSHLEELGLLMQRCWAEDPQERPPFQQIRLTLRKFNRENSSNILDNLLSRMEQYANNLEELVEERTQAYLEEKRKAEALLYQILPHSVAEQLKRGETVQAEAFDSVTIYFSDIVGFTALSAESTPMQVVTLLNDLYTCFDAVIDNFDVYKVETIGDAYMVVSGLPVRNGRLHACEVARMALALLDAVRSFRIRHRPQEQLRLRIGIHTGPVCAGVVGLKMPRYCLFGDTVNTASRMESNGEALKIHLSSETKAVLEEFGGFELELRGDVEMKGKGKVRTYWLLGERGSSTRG
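Compound pre-incubated 30 min at room temperature on GloSensor-loaded HEK293 cells stably carrying hNpr1 and the pGS-40F cGMP biosensor. Stimulation uses hNppA at 0.1 nM final; luminescence is taken at baseline and 20 min post-agonist.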
NIH3T3 tox – kills NIH 3T3 cells | NIH 3T3 viability, CellTiter-Glo ATP luminescence, 48-72 h | hit rate 4.3% among 94,000 | Potency, µM (top dose mostly 96.7 µM), for the others: at the top dose activity change, negative = cytotoxicity, most hits filed as inhibitors; further: nearly all actives have a fitted effect of over 55% in size
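Cytotoxicity was measured by CellTiter-Glo ATP luminescence after 48 or 72 h compound exposure at 37 °C. Mouse NIH 3T3 fibroblasts were seeded at 400 cells/well and dosed by 23 nL pin transfer.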
SNCA viab count – cell viability loss counter-screen. HEK-293-SNCA-luc viability, GF-AFC fluorescence, 24 h. Potency, µM (titrated, usually from 57.1 µM), inactives show at the highest dose activity change, negative = cytotoxicity, hits mostly cytotoxic. hit rate 0.12% among 150,000. AID 1671193;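 further: 0% = DMSO-treated cells and -100% = medium-only wells without cells; nearly all actives have a fitted effect of over 30% in size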
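HEK-293-SNCA-luc cells (1500/well) plated 24 h, then exposed 24 h to a dilution series; GF-AFC added 30 min at 37C, fluorescence 405/540 nm; normalised to medium-only and DMSO wells, Hill fit.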
* marks the source's active call; other numbers are inactive results; [ ] = another dose, or the depositor's remark. In the library only some 7.2% were active in any assay of this set; here they are far more common. Unless noted, the call rests on the fitted dose curve; in most records, active means well fitted curve in the direction sought with a large enough effect; inconclusive means small, poorly fitted or top-dose-only effect, or another doubt; inactive means no such curve, though single readings can be large; an effect the other way counts as inactive or inconclusive. Unless noted, on the % scale 0 is the no-effect control and ±100 the full control effect; potency means the concentration at half of the fitted maximal effect.

How did COc1ccc(NC(=O)N2CCC3(CC2)CN(c2ccccc2)C3=O)cc1OC do in these assays?
HEK cytotox: 40µM*; SNCA expr inhib: -2%; NIH3T3 tox: -30%; SNCA viab count: -5%

How did C=C(C)C(=O)OC1CC2(C)OC(=CC2=O)C(=C)CC2OC(=O)C(=C)C12 (stereo unspecified) do in these assays?
SNCA viab count: 12µM*

How did FC(F)(F)c1ccc(CN2CC[C@H](c3nc4cc(Cl)ccc4o3)C2)cc1 do in these assays?
HEK cytotox: inconclusive; SNCA expr inhib: 4%[87.6 µM]; FLuc inh: inactive; hNpr1 antagonist: inconclusive; NIH3T3 tox: inconclusive; SNCA viab count: 3%[87.6 µM]

How did COc1ccc(S(=O)(=O)N2CCOC[C@H](Oc3ccccc3)C2)cc1 do in these assays?
HEK cytotox: 63µM*; SNCA expr inhib: 4%[87.6 µM]; FLuc inh: inactive; hNpr1 antagonist: -9%[70.6 µM]; NIH3T3 tox: inconclusive; SNCA viab count: -5%[87.6 µM]

What do the screens show for `COc1ccc(Nc2ccnc(N3CCN(C(=O)c4cccc(Cl)c4)CC3)n2)cc1`?
HEK cytotox: 28µM*; SNCA expr inhib: inconclusive; NIH3T3 tox: 28µM*; SNCA viab count: inconclusive

What do the screens show for `Cc1cc(C)cc(NC(=O)N2c3ccccc3CC2c2noc(C3CCOCC3)n2)c1` (stereo unspecified)?
HEK cytotox: -26%; SNCA expr inhib: 155%; FLuc inh: 40µM*; hNpr1 antagonist: -7%; NIH3T3 tox: -25%; SNCA viab count: 9%

How did Cn1c2c(c3ccccc31)CN(C(=O)Nc1ccc(Cl)cc1Cl)CC2 do in these assays?
HEK cytotox: inconclusive; SNCA expr inhib: 48%; FLuc inh: 25µM*; hNpr1 antagonist: -19%; NIH3T3 tox: inconclusive; SNCA viab count: 5%

How did COc1cccc(NC(=O)CCc2nc(-c3cccs3)no2)c1 do in these assays?
SNCA expr inhib: 15%; SNCA viab count: -13%

Results for CCCCc1ccc(NC(=O)CN2C(=O)NC(c3ccccc3OCC)C3=C2COC3=O)cc1 (stereo unspecified) ?
HEK cytotox: 32µM*; SNCA expr inhib: inconclusive; FLuc inh: inactive; hNpr1 antagonist: -2%; NIH3T3 tox: 32µM*; SNCA viab count: -15%

What do the screens show for `COc1ccccc1Nc1ccnc(N2CCCC(C(=O)NCCc3ccc(F)cc3)C2)n1` (stereo unspecified)?
HEK cytotox: inconclusive; SNCA expr inhib: -20%; NIH3T3 tox: inconclusive; SNCA viab count: -13%[12.5 µM]

How did CNC(=O)c1ccc2c(c1)NC(C)(COc1ccccc1)CO2 (stereo unspecified) do in these assays?
HEK cytotox: inconclusive; SNCA expr inhib: -16%[87.6 µM]; FLuc inh: inactive; hNpr1 antagonist: -18%[70.6 µM]; NIH3T3 tox: inconclusive; SNCA viab count: -9%[87.6 µM]

What do the screens show for `Cc1ccccc1Cc1c(C)nc2c(C(=O)NCCc3noc(-c4ccncc4)n3)cnn2c1C`?
HEK cytotox: 45µM*; SNCA expr inhib: -12%; FLuc inh: inactive; hNpr1 antagonist: 4%; NIH3T3 tox: inconclusive; SNCA viab count: -6%[12.5 µM]

How did COc1ccccc1-c1nnc([C@H]2CCN(CC3CCCCC3)C2)o1 do in these assays?
HEK cytotox: inconclusive; SNCA expr inhib: 0%[87.6 µM]; FLuc inh: inactive; hNpr1 antagonist: 6%[70.6 µM]; NIH3T3 tox: inconclusive; SNCA viab count: -14%[87.6 µM]

What do the screens show for `COCCNC(=O)Cc1c[nH]c2ncc(-c3cccnc3)cc12`?
HEK cytotox: -22%[172 µM]; SNCA expr inhib: 5%[87.6 µM]; FLuc inh: inactive; hNpr1 antagonist: 3%[70.6 µM]; NIH3T3 tox: inconclusive; SNCA viab count: 12%[87.6 µM]
